From ChEMBL document CHEMBL1961873, “Compounds: GSK PKIS; Assays: Nanosyn kinase panel” (2012) come the findings set out here.

SMILES strings stand for the structures. Values joined by “and” are separate entries in the source; they are usually repeats but may differ in a detail not shown here. Equal values may be shown once.

In assay [1] the target is Leukocyte tyrosine kinase receptor (Homo sapiens) (UniProt P29376). The note with it: at 1 µM.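 Also: each value is the mean inhibition of LTK.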
Assay [2] deals with Tyrosine-protein kinase Lyn (Homo sapiens) (UniProt P07948). The note with it: at 0.1 µM.
For assay [3] the target is unchanged. The note with it: at 1 µM.
Assay [4] has the same target. The note with it: at 0.1 µM. This is another data set of the same source.
Assay [5] has the same target. The note with it: at 1 µM. This is another data set of the same source.
Assay [6] concerns the target T1, Tyrosine-protein kinase Mer (Homo sapiens) (UniProt Q12866).
T1 sequence (whole entry): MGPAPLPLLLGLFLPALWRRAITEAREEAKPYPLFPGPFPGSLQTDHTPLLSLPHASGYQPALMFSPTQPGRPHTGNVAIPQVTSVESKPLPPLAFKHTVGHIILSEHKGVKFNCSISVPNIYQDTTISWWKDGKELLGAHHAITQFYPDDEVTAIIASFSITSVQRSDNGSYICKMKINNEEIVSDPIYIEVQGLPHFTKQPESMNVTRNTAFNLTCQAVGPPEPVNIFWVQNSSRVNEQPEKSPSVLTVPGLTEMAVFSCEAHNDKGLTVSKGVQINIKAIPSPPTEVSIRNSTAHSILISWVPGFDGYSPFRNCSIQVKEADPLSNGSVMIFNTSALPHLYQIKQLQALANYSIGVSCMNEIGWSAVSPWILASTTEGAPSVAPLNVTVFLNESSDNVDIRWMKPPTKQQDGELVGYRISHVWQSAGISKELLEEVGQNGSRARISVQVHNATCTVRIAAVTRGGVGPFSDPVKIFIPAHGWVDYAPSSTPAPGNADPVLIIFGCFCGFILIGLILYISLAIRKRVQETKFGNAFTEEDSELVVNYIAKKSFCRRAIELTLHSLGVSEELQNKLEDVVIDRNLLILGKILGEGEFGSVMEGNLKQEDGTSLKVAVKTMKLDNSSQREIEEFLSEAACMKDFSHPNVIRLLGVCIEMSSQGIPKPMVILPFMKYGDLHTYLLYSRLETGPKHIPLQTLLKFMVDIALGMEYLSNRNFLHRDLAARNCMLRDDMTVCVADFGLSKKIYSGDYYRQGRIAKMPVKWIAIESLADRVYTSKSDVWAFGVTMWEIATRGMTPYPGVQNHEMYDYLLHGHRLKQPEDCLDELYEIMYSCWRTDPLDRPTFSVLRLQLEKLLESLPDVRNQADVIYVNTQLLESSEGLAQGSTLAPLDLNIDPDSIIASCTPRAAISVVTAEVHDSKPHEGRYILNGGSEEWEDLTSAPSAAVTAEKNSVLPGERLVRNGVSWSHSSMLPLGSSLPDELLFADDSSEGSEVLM
The note with it: at 0.1 µM.

In assay [7] the target is T1, Tyrosine-protein kinase Mer (Homo sapiens). The note with it: at 1 µM.
Assay [8] deals with Hepatocyte growth factor receptor (Homo sapiens) (UniProt P08581). The note with it: at 0.1 µM.
The target is the same in assay [9]. The note with it: at 1 µM.
In assay [10] the target is T2, Muscle, skeletal receptor tyrosine-protein kinase (Homo sapiens) (UniProt O15146).
T2 sequence (whole entry): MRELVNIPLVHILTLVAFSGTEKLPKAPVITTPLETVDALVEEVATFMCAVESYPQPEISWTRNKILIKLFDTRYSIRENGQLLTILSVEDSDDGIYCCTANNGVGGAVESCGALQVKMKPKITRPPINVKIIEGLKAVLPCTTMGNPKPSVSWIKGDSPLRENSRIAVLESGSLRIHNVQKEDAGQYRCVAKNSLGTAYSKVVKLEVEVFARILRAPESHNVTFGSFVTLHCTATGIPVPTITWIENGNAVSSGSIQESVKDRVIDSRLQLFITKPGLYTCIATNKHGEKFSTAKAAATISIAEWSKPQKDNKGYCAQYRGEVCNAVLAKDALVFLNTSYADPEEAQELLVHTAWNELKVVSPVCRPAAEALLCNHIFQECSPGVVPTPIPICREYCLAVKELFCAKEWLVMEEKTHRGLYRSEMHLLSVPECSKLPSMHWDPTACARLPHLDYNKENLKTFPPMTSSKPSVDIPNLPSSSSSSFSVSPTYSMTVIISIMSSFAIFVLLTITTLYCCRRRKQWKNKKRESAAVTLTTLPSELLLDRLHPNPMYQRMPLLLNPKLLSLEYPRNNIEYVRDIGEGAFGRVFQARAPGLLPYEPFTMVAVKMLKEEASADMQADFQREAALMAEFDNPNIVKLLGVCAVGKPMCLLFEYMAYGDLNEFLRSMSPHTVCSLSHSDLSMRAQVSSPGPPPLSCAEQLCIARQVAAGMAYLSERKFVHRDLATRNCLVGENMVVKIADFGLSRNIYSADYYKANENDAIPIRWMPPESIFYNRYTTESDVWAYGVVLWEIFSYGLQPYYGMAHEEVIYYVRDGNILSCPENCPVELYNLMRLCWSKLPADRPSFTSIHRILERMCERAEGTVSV
The note with it: at 0.1 µM.

Assay [11] concerns the target T2, Muscle, skeletal receptor tyrosine-protein kinase (Homo sapiens). The note with it: at 1 µM.
The target of assay [12] is Platelet-derived growth factor receptor alpha (Homo sapiens) (UniProt P16234). The note with it: at 0.1 µM.
Assay [13] shares this target. The note with it: at 1 µM.
Assay [14] concerns Platelet-derived growth factor receptor alpha (Homo sapiens), P16234 [D842V]. The note with it: at 0.1 µM.
The test system is the same in assay [15]. The note with it: at 1 µM.
In assay [16] the test system is Platelet-derived growth factor receptor alpha (Homo sapiens), P16234 [T674I]. The note with it: at 0.1 µM.
Assay [17] has the same test system. The note with it: at 1 µM.
Assay [18] relates to Platelet-derived growth factor receptor alpha (Homo sapiens), P16234 [V561D]. The note with it: at 0.1 µM.
Assay [19] shares this test system. The note with it: at 1 µM.
Assay [20] concerns the target Platelet-derived growth factor receptor beta (Homo sapiens) (UniProt P09619). The note with it: at 0.1 µM.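 Also: reported value is the mean percent inhibition of the kinase.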

Usually inhibition stands for the drop in the measured response relative to a control, in per cent.

Sequence of Platelet-derived growth factor receptor alpha (Homo sapiens), P16234 [V561D] (P16234 whole entry V561D): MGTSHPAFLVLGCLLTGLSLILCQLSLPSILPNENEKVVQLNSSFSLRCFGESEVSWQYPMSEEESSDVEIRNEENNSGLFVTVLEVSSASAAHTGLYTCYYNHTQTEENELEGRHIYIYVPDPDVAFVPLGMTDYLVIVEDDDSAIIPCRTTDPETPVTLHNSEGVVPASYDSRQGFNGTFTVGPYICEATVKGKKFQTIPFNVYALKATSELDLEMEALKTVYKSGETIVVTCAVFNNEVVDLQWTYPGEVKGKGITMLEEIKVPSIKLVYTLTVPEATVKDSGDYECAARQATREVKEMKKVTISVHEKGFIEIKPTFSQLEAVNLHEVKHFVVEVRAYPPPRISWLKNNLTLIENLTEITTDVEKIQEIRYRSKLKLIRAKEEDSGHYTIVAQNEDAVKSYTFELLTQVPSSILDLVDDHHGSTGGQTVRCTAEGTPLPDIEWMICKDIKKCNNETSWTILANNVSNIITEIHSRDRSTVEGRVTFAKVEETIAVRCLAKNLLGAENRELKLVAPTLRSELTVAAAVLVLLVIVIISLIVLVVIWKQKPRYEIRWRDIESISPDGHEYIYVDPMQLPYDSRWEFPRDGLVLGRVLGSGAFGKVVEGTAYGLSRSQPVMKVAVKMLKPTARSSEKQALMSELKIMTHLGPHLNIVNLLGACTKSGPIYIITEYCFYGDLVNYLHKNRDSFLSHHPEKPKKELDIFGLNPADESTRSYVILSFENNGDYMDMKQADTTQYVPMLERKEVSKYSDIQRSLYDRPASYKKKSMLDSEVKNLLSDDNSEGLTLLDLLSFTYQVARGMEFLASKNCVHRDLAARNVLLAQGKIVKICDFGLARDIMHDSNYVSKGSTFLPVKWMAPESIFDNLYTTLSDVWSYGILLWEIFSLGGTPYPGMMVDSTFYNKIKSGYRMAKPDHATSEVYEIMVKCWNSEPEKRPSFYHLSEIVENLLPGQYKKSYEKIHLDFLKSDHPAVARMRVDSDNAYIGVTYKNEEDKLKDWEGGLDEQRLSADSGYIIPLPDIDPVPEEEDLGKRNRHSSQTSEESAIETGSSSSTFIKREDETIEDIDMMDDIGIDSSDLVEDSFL
Sequence of Platelet-derived growth factor receptor alpha (Homo sapiens), P16234 [T674I] (P16234 whole entry T674I): as the sequence (P16234 whole entry V561D) above, with D561V, T674I counted along it
Sequence of Platelet-derived growth factor receptor alpha (Homo sapiens) (P16234 whole entry): as the sequence (P16234 whole entry V561D) above, with D561V counted along it
Sequence of Tyrosine-protein kinase Lyn (Homo sapiens) (P07948 2-512 limits assumed): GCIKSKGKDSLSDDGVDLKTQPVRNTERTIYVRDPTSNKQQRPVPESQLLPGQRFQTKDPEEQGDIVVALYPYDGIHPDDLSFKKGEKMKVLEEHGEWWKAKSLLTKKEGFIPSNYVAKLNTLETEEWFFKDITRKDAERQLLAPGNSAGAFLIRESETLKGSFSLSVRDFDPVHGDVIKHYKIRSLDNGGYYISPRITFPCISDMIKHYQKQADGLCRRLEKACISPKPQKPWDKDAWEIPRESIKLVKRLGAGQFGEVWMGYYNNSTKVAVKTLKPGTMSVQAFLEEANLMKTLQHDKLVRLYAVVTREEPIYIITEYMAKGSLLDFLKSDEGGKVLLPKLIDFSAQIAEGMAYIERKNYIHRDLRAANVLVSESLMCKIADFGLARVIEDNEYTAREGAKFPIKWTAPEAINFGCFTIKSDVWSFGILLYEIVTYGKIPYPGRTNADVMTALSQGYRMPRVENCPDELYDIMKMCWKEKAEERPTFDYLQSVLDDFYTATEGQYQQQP
Sequence of Platelet-derived growth factor receptor beta (Homo sapiens) (P09619 whole entry): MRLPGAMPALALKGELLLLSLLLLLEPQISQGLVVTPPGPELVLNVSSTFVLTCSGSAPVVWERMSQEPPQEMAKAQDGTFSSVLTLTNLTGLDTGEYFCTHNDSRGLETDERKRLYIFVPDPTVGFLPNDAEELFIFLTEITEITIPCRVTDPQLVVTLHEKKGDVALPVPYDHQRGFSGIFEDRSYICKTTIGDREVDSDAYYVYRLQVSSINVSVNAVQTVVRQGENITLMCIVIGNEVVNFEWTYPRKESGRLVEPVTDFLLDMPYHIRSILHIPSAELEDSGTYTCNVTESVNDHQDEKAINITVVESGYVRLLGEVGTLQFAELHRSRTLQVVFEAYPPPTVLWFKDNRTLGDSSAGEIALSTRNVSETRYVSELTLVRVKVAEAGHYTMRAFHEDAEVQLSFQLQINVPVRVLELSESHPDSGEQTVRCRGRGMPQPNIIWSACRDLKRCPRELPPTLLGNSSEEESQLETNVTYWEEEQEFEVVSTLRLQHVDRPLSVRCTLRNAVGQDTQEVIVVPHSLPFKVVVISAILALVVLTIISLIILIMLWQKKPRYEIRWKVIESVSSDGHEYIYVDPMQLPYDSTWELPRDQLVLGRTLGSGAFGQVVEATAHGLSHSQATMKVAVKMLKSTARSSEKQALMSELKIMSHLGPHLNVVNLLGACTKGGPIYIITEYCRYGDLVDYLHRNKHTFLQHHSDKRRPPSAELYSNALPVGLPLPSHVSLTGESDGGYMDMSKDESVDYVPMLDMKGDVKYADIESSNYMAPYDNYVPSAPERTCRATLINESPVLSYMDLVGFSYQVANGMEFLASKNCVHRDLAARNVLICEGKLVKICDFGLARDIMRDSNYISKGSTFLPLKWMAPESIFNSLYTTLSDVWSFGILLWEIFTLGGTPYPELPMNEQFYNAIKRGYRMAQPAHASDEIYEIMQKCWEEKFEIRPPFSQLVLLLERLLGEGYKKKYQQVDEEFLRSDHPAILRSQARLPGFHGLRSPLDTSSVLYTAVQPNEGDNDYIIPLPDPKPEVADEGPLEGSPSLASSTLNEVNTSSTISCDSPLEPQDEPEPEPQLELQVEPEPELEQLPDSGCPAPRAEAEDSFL

As for `CCOc1ccc2c(-c3ccnc(Nc4cc(OC)cc(C(F)(F)F)c4)n3)cnn2n1`, the inhibition was 1.37% in assay [1]; 2.55% in [2]; 5.91% in [3]; 0.62% in assay [4]; 4.08% in assay [5]; 1.11% in assay [6]. Moreover, the inhibition in assay [7] was determined as 4.18%; in assay [8] it was 4.49%; in assay [9], 5.18%; in assay [10], 0.02%; in assay [11], 5.37%; in assay [12] it was 6.45%. Moreover, the inhibition in assay [13] is 30%; in assay [14], 2.97%; in assay [15], 18.4%; in assay [16] it was 2.28%; in assay [17] it was 8.05%; in [18], 6.9%. The inhibition came to 33.4% in assay [19] and 7.05% in assay [20].

For `CN(c1ccc(NC(=O)NCCN2CCOCC2)cc1)c1ccnc(Nc2ccc(CS(C)(=O)=O)cc2)n1`, the inhibition stood at 5.29% in assay [1]; 4.34% in assay [2]; 14.9% in assay [3]; 2.19% in [4]; 13.6% in assay [5]; 1.6% in assay [6]. In addition, the inhibition stood at 6.28% in assay [7]; 3.89% in assay [8]; 41.4% in assay [9]; 3.78% in [10]; 8.61% in assay [11]; 51.8% in assay [12]. The inhibition in assay [13] was determined as 84.4%; in [14], 2.7%; in [15] it was 28.6%; in [16] it was 63.9%; in assay [17], 95%; in assay [18], 61.6%. For the same compound, the inhibition worked out at 90.1% in [19] and 33.7% in assay [20].

Consider `c1ccc(-c2n[nH]cc2-c2ccnc(-c3ccc(OCCn4ccnc4)cc3)c2)nc1`, for which the inhibition in [1] came to 2.53%; in assay [2], 2.2%; in assay [3] it was 16.3%; in [4], 0.89%; in [5] it was 12.3%; in assay [6], 0.8%. Moreover, the inhibition in [7] stood at 2.68%; in assay [8], 4.9%; in assay [9], 0.98%; in [10] it was 0.34%; in assay [11] it was 4.35%; in [12], 14.2%. Moreover, the inhibition in assay [13] was determined as 64.6%; in [14], 23.5%; in assay [15], 76.1%; in assay [16] it was 6.06%; in assay [17], 6.32%; in assay [18] it was 17.8%. For the same compound, the inhibition in assay [19] was 57%; in assay [20], 15.3%.

In the case of `CC(C)c1ccc(-c2cc(-c3c[nH]nc3-c3ccccn3)ccn2)cc1`, the inhibition was 2.43% in assay [1]; 1.49% in assay [2]; 1.48% in assay [3]; 0.81% in assay [4]; 1.31% in [5]; -0.12% in [6]. Moreover, the inhibition was 3.22% in [7]; -1.81% in assay [8]; 3.3% in assay [9]; 5.54% in assay [10]; 6.85% in assay [11]; 10% in assay [12]. Also, the inhibition in assay [13] came out at 19.8%; in [14], 5.82%; in [15] it was 34.2%; in assay [16], 4.22%; in assay [17] it was 3.25%; in [18], 5.56%. For the same compound, the inhibition was found to be 20.6% in assay [19] and 3.19% in [20].

For the compound `NS(=O)(=O)c1ccc(N/N=C2\C(=O)Nc3ccc(C(=O)NCc4ccncc4)cc32)cc1`, the inhibition in [1] was 2.51%; in [2] it was 5.87%; in [3], 17.7%; in assay [4], 3.02%; in [5], 14.7%; in assay [6], 1.29%. Besides, the inhibition stood at 1.37% in assay [7]; 5.14% in assay [8]; 13% in assay [9]; 9.84% in assay [10]; 21.9% in [11]; 23.6% in assay [12]. Besides, the inhibition in [13] amounted to 69.4%; in assay [14], 18.8%; in [15] it was 71.5%; in assay [16] it was 3.72%; in assay [17], 16.9%; in assay [18] it was 15.6%. Also, the inhibition in assay [19] turned out to be 61.3%; in assay [20] it was 45.6%.

On to `Nc1ncnc2occ(-c3ccc(NC(=O)Nc4cc(C(F)(F)F)ccc4F)cc3)c12`, for which the inhibition is 53.6% and 34% in [1]; 20.4% and 9.18% in assay [2]; 73.7% and 57.2% in assay [3]; 17.2% and 6.3% in [4]; 70.5% and 53.6% in [5]; 4.87% and 1.22% in assay [6]. The inhibition in [7] is 34.7% and 21.6%; in assay [8], 11% and 2.19%; in [9], 29.8% and 11%; in assay [10], 87.2% and 84.2%; in [11], 94.1% and 97.6%; in assay [12], 80.4% and 68.5%. The inhibition in assay [13] is 93.4% and 90.3%; in assay [14], 17% and 8.08%; in assay [16] it was 75.6% and 72.8%; in assay [17] it was 97.9% and 83%; in [18], 88.8% and 81.8%; in assay [19], 97.9% and 96.5%. For the same compound, the inhibition in [20] was 48.5% and 28.9%.

`Cc1cc(O)cc(C)c1/C=C/c1cncc(C(N)=O)c1`: the inhibition in assay [1] is 3.91%; in assay [2], 14.8%; in assay [3] it was 61%; in assay [4], 10.4%; in assay [5] it was 57%; in assay [6] it was 1.5%. In addition, the inhibition in assay [7] turned out to be 2.49%; in assay [8], 0.96%; in [9], 6.76%; in assay [10], 3.77%; in [11] it was 3.91%; in assay [12], 13%. Moreover, the inhibition in assay [13] amounted to 39.4%; in assay [14] it was 3.88%; in assay [15], 16.3%; in assay [16] it was 4.15%; in assay [17], 4.33%; in [18] it was 21%. Moreover, the inhibition came to 55.5% in assay [19] and 9.04% in assay [20].
